Source: PubChem BioAssay (National Center for Advancing Translational Sciences (NCATS))
Compounds with a hit are over-represented: about 2.5% of the library has one in this group of screens.
Cruzain noTriton = inhibitors of Trypanosoma cruzi cruzain without detergent; Potency, µM, hits mostly inhibitors; 200,000 tested, 2.3% active; purified cruzain, Z-FR-AMC fluorescence, no detergent; note: nearly all actives have a fitted effect of over 40% in size
Target sequence (P25779 123-467 limits assumed): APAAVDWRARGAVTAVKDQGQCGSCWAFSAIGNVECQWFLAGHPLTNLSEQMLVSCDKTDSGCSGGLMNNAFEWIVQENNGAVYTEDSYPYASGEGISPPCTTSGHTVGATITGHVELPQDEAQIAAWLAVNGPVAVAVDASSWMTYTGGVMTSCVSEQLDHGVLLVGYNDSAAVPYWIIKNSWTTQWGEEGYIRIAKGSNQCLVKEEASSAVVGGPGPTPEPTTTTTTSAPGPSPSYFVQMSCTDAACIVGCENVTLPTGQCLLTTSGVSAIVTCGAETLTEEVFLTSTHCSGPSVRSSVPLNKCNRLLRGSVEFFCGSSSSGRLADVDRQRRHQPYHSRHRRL
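Purified cruzain at 1.5 nM, pre-incubated 15 min with compound at room temperature in 100 mM sodium acetate pH 5.5, 5 mM DTT, 0.00005% Triton X-100. Reaction started with 2 uM Z-FR-AMC; AMC fluorescence increase over 60 s gives rate.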
Cruzain Triton = blocks cruzain activity in presence of Triton detergent; purified cruzain, Z-FR-AMC fluorescence, 0.01% Triton; AID 1478; P25779; 200,000 tested, 0.43% active; Potency, µM, actives largely listed as inhibitors; note: nearly all actives have a fitted effect of over 40% in size
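Steps: dispense cruzain (1.5 nM final) in acetate buffer pH 5.5 with DTT and 0.01% Triton X-100; pin-transfer compounds; incubate 15 min RT; add Z-FR-AMC (2 uM final); read fluorescence every 30 s, using the 60 s intensity change.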
Of the large screens only hits and unclear results are named; the others gave an inactive call. Calls come from the whole dose curve; as a rule, active = well fitted curve in the direction sought with a large enough effect; inconclusive = small, poorly fitted or top-dose-only effect, or another doubt; inactive = no such curve, though single readings can be large; an effect the other way counts as inactive or inconclusive.

C/C(=C\C(=O)c1ccc(F)cc1)Nc1ccc(N2CCOCC2)cc1	none
COCCn1c(=O)c(-c2ccc(OC)cc2)nc2cnc(N3CCOCC3)nc21	none
C(=N\Nc1nc2ccccc2[nH]1)/c1c[nH]c2ccccc12	Cruzain noTriton 16µM, Cruzain Triton inconclusive
Cc1cc(Cl)ccc1OCC(=O)N[C@@H](Cc1ccccc1)c1nc2ccccc2[nH]1	none
CCCc1ccc(-c2cc(C(=O)NCCc3ccc(S(N)(=O)=O)cc3)c3ccccc3n2)cc1	none
Cc1cccc(OCc2nnc(NC(=O)c3cccs3)s2)c1	Cruzain noTriton 12.6µM
CS(=O)(=O)c1ccc2nc(NC(=O)Nc3cccc(Cl)c3)sc2c1	Cruzain noTriton inconclusive
CCN(CC)S(=O)(=O)c1ccc(C(=O)NCCSc2c(-c3ccc(C)cc3)[nH]c3ccccc23)cc1	Cruzain noTriton 25.1µM
COc1ccc(CNC(=O)Cn2nc3c(cc2=O)CCCC3)cc1	none
N#Cc1c(NC2CCCCC2)nc(-c2ccco2)c2c1CCCC2	Cruzain noTriton 25µM, Cruzain Triton 16µM
COc1ccc2cc(C(=O)CCC(=O)O)ccc2c1	none
c1ccc(CC2CCN(c3nc4ccccc4n4nnnc34)CC2)cc1	Cruzain noTriton 25µM
COc1cc(NS(=O)(=O)c2cc(Br)cc3c2N(C(C)=O)C(C)C3)cc(OC)c1 (configuration not stated)	none
CCc1ccc(NC(=O)N2CCC(N3CCN(Cc4ccc(C)cc4)C(=O)C3=O)CC2)cc1	none
CSCC[C@H](NC(=O)c1cc([N+](=O)[O-])ccc1Cl)c1nc2ccccc2[nH]1	Cruzain Triton 22µM
COc1ccc(Cl)cc1CNCCSc1nnnn1-c1ccccc1	none
COC(=O)N/N=C/c1ccc(-c2cccc(Cl)c2)o1	none
O=c1cc(-c2cccs2)oc2ccc(Cl)cc12	none
CCC(C)C(=O)Nc1nc(C)c(-c2csc(Nc3ccc(Cl)cc3)n2)s1 (configuration not stated)	Cruzain noTriton 4µM
CC(C)c1nn2c(=O)cc(COC(=O)c3ccco3)nc2s1	none
CCN(C(=O)COC(=O)CNC(=O)c1ccc(C)c(C)c1)C1CCS(=O)(=O)C1 (configuration not stated)	Cruzain noTriton 16µM, Cruzain Triton 25µM
COc1cc(/C=C/C(=O)c2ccc(NS(=O)(=O)c3ccc(C)cc3)cc2)ccc1OC(F)F	Cruzain noTriton 10µM
c1ccc2sc(N3CCN(Cc4ccc5c(c4)OCO5)CC3)nc2c1	none
CCCOc1ccc(C2CC(=O)Nc3c2c(C)nn3-c2nncc(-c3cccc(OC)c3)n2)cc1OC (configuration not stated)	none
Cc1ccccc1C(=O)NC1(C(F)(F)F)C(=O)Nc2c1c(=O)[nH]c(=O)n2CCc1ccccc1 (configuration not stated)	none
Cc1ccc(C)c(N2CCN(C(=O)c3cn(CC(C)C)c(=O)c4c3c3ccccc3n4C)CC2)c1	none
CCCCOc1ccc(S(=O)(=O)N2CCN(c3ccccc3OCC)CC2)cc1	none
Cc1cccc(C)c1NC(=O)COC(=O)c1c2c(nc3ccccc13)/C(=C\c1ccc3c(c1)OCO3)CCC2	Cruzain noTriton 7.94µM
COc1cc(Cl)c(C)cc1NC(=O)Cn1cc(S(=O)(=O)N2CCN(c3ccccc3F)CC2)c2ccccc2c1=O	none
Cc1ccc(NC(=O)c2nc(S(C)(=O)=O)ncc2N(Cc2cccc(F)c2)Cc2ccco2)cc1C	Cruzain noTriton inconclusive
Cc1cccc(-n2c(C)cc(/C=C3/C(=N)N4C(c5ccccc5)=CSC4=NC3=O)c2C)c1	Cruzain noTriton 5µM
Cc1ccc2c(Cl)cc(Cl)c(OCC(=O)Nc3cccc(S(N)(=O)=O)c3)c2n1	none
CCOC(=O)N1C2C=C(C)[C@@H]2[C@@H]2CC(=O)N21 (some centres not stated)	Cruzain noTriton 13µM, Cruzain Triton 14µM
CCOC(=O)c1c(C)cc(O)c(C=O)c1O	none
Cc1ccc(S(=O)(=O)c2cn(CC(=O)Nc3ccccc3)c3cc4c(cc3c2=O)OCO4)cc1	Cruzain noTriton 1µM
O=C(CNC(=O)/C(=C/c1ccccc1)NC(=O)c1ccc(Br)cc1)OCc1ccccc1	Cruzain Triton inconclusive
COc1ccc(/C=N/Nc2ccc([N+](=O)[O-])cc2S(=O)(=O)N2CCN(C)CC2)cc1	none
Cc1cc(-c2csc(NC(=O)c3ccccc3C(F)(F)F)n2)c(C)n1Cc1ccccc1	Cruzain noTriton 16µM
CCOc1ccc(-c2cc3nc(C4CCN(C(=O)OC(C)(C)C)CC4)c(C(=O)Nc4ccc(C)cc4Cl)cn3n2)cc1	Cruzain noTriton inconclusive
O=C(NCc1cccc2ccccc12)[C@H]1C[C@@H]1[C@H](NP(=O)(c1ccccc1)c1ccccc1)c1ccccc1	none
CCC(C)NC(=O)c1ccc2nc(Cc3ccccc3)oc2c1 (configuration not stated)	none
COc1ccc(-c2oc(NC(=O)c3ccc(C)cc3)c(C#N)c2-c2ccc(OC)cc2)cc1	Cruzain noTriton 13µM
COc1ccc(Cl)cc1NC(=O)CSc1nc(N2CCCCC2)nc(N2CCCCC2)n1	Cruzain noTriton 15.8µM
COc1ccccc1[C@H]1C(c2cccc(C)c2)=NN(c2ccccc2)[C@@H]1CO	Cruzain noTriton 17.8µM
O=C(c1ccc2c(c1)N(Cc1ccccc1F)C(=O)c1ccccc1S2(=O)=O)N1CCC(Cc2ccccc2)CC1	none
COc1ccc(NC(=O)COc2ccc(S(=O)(=O)NC3CCCCC3)cc2)cc1OC	none
Cc1ccc2c(C(=O)CSc3ccccc3)c(C)[nH]c2c1	Cruzain noTriton 13µM
Cc1ccc(N2CCN(C(=S)c3ccc(N(C)C)cc3)CC2)cc1	Cruzain noTriton 20µM
COc1ccc(C(=O)Nc2oc(-c3ccccc3)c(-c3ccccc3)c2C#N)cc1OC	none
COc1ccc(S(=O)(=O)N2CCC(c3nc4ccccc4s3)CC2)cc1OC	none
COc1cc(OC)c2c(-c3cccc(/C=C/c4ccc(F)cc4)c3)cc(=O)oc2c1	Cruzain noTriton 10µM
O=C1c2ccccc2OC2(C=Cc3ccccc3O2)N1Cc1ccccc1 (configuration not stated)	Cruzain noTriton 25µM
O=C(Nc1nc(-c2cccc(Br)c2)cs1)Oc1ccccc1	Cruzain noTriton inconclusive
O=c1c2sc3ccccc3c2n(Cc2cccc(Cl)c2)c(=O)n1Cc1ccc(F)cc1	Cruzain noTriton 6.3µM
O=C(NC1CCCCC1)c1ccccc1NC(=S)NC(=O)C1CCC1	none
Cc1cccc(C)c1NC(=O)Cn1c(=O)n(CCCS(=O)(=O)C2CCCCC2)c(=O)c2ccccc21	none
O=C(Cc1ccccc1)NCCC1=CCCCC1	none
O=C(Cn1c(SCC(=O)Nc2ccc(F)cc2)nc2ccccc21)NCc1ccc(Cl)cc1	Cruzain noTriton inconclusive
Cc1nc(S(=O)(=O)c2ccc(Cl)cc2)c(NCc2ccccc2)o1	Cruzain noTriton 32µM, Cruzain Triton inconclusive
CN(C)c1cccc2c(C=C(C#N)C#N)ccc(N(C)C)c12	Cruzain noTriton 20µM, Cruzain Triton 20µM
CC(=O)Nc1ccc(C)cc1-c1nc2ccccc2n(Cc2cccc(Br)c2)c1=O	none
Cc1csc(B(O)O)c1	none
N#C/C(=C/c1ccc(O)cc1)c1nc(-c2ccc(-c3ccccc3)cc2)cs1	none
N#C/C(=C/c1ccc(Oc2ccc([N+](=O)[O-])cn2)cc1)C(=O)N1CCOCC1	Cruzain noTriton inconclusive
Cc1ccc(-c2cnc(NCc3c(F)cccc3Cl)n2C)cc1	none
C=CCCC(=O)Nc1nc(C)c(-c2csc(Nc3cccc(OC)c3)n2)s1	Cruzain noTriton 16µM
COc1ccc(Oc2ncc3nc(-c4ccc(F)cc4)c(=O)n(Cc4cccs4)c3n2)cc1	none
CCNc1ccc(C(=O)OCC(=O)NCc2ccc(C)cc2)cc1[N+](=O)[O-]	none
